Bioassay records from PubChem BioAssay.
RecA intein inh – inhibitors of M. tuberculosis RecA intein splicing; cell-free RecA intein splicing, fluorescence; inhibition, % (no concentration beside the values); actives 0.75% (n = 290,000); in the data active = inhibition above about 30%;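 also: 0% = vehicle wells and 100% = reference inhibitor control wells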
Target sequence (P9WHJ3 whole entry, looked up): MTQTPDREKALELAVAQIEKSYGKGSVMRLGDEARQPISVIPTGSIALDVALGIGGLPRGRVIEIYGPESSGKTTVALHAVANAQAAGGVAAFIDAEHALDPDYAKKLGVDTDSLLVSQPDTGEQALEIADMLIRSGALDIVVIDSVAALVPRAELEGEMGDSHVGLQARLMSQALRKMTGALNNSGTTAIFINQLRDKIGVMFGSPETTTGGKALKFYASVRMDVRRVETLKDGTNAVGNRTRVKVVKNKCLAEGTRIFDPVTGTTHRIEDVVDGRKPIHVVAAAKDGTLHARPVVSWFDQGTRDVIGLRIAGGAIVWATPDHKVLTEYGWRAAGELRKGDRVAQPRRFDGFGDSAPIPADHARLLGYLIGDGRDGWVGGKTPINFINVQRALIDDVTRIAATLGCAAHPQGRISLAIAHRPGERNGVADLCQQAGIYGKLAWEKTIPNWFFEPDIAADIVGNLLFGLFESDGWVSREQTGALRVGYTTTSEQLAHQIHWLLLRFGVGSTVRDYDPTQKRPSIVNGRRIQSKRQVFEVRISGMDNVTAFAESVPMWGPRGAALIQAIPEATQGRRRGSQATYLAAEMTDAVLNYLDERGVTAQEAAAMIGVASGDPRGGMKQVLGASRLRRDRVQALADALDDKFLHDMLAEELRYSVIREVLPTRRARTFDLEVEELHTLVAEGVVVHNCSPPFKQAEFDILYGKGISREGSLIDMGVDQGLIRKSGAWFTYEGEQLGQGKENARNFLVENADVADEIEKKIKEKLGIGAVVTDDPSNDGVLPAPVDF
Mtb betalactam – beta-lactam sensitization of Mtb H37Rv; M. tuberculosis H37Rv growth with meropenem, percent inhibition; inhibition, % at 25 µM; actives 0.27% (n = 330,000); call rule not given here;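 also: growth measured after seven days incubation then overnight dye step; 0% = bacteria only wells and 100% = bacteria with antibiotic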
Rv3671c protease – inhibits the M. tuberculosis serine protease Rv3671c; P9WHR9; inhibition, % at 5.96 µM; AID 2606; actives 0.048% (n = 320,000); in the data active = inhibition above about 38%;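 also: extracellular domain of Rv3671c used as enzyme; 0% = enzyme with DMSO and 100% = no enzyme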
GDH-TPI counter-1 – inhibits GDH-TPI coupling enzymes, artifact for Mtb FBA screen. GDH-TPI coupled enzyme counterscreen, NADH absorbance. actives 1.2% (n = 360,000). inhibition, % at 4.8 µM; in the data active = inhibition above about 30%;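 also: 0% = DMSO wells and 100% = wells lacking the enzyme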
UGM FP inh – blocks M. tuberculosis UGM enzyme | actives 0.06% (n = 320,000) | purified UGM, fluorescence polarization probe displacement | inhibition, % at 10 µM | AID 504406; in the data active = inhibition above about 10%, passing the limit was not always enough
FBA Mtb inh – Mtb fructose-bisphosphate aldolase inhibition. P9WQA3. purified M. tuberculosis FBA, fluorescence read-out. inhibition, % at 1 µM. actives 2.3% (n = 360,000);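 also: 0% = vehicle and 100% = reference inhibitor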
Mtb FBA confirm – Mtb FBA inhibition, confirmed; shares compounds with FBA Mtb inh; purified M. tuberculosis FBA, fluorescence read-out; inhibition, % at 1 µM; actives 78% (n = 5,600); AID 651616;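 also: 0% = vehicle wells and 100% = reference inhibitor wells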
GDH-TPI counter-2 – GDH-TPI inhibition counter-screen for FBA inhibitors | shares compounds with FBA Mtb inh | GDH-TPI coupled enzyme counterscreen, fluorescence | inhibition, % at 1 µM | actives 81% (n = 5,600); in the data active = inhibition above about 10%
Starred values were filed as active, the others as inactive; nt = not tested or not shown; + = active, no number. This is a sample that favours compounds with a hit; in the whole collection about 4% have one here. Rule as the data show it, unless noted: active = inhibition above about 27%; inactive = the rest.

SMILES	RecA intein inh	Mtb betalactam	Rv3671c protease	GDH-TPI counter-1	UGM FP inh	FBA Mtb inh	Mtb FBA confirm	GDH-TPI counter-2
Clc1ccc(-c2cnc3cccnn23)cc1	nt	nt	nt	7.1	nt	51.0*	+	+
CCn1c(=O)c(C(=O)NCc2ccc(F)cc2)c(O)c2ccccc21	3.9	-2.5	-4.3	3.5	0.9	-0.8	nt	nt
COC(=O)c1ccc(CNCC(O)COc2ccc(-c3ccccc3)cc2)cc1 (configuration not stated)	0.3	8.6	-10.5	-1.5	0.6	3.9	nt	nt
COc1ccc(Nc2cc3n(c(=O)n2)CCc2cc(OC)c(OC)cc2-3)cc1	-3.7	-5.8	-3.0	24.5	0.3	22.4	nt	nt
Cc1ccc(Cn2c(N3CCNCC3)nc3c2c(=O)[nH]c(=O)n3C)cc1	0.3	-0.9	nt	0.8	5.1	-1.6	nt	nt
COC(OC)c1ccc(C#N)c(=O)[nH]1	-1.7	0.3	-3.2	8.9	-2.6	58.1*	-7.8	-4.9
CC1CCC2C(C1)Nc1c(C(=O)O)cccc1C2(C)C (configuration not stated)	-0.2	3.4	-4.1	9.3	-0.5	77.1*	22.7	10.8*
CCc1cc(=O)oc2cc(OCC(=O)N3CCC(C(=O)O)CC3)ccc12	-2.5	-10.6	4.9	5.9	-1.8	27.1*	73.7*	70.9*
COc1ccc(-c2cc(C(=O)NCCN3CCOCC3)c3ccccc3n2)cc1	-0.4	1.6	5.9	17.7	-1.6	47.0*	81.1*	93.1*
CCN(CC(=O)Nc1ccc(NC(C)=O)cc1)C(=O)/C=C/c1ccc(S(=O)(=O)N2CCCCCC2)cc1	-0.9	-18.7	-10.3	-7.2	-2.5	-1.8	nt	nt
COc1ccc(C2Nc3ccccc3C(=O)N2NS(C)(=O)=O)cc1 (configuration not stated)	-11.1	-9.7	-2.0	6.7	1.6	27.1*	104.8*	107.7*
Cc1ccn2c(=O)c(C(=O)O)cnc2c1	-1.9	-8.8	1.2	33.8*	2.5	92.4*	92.5*	83.1*
Cc1cc(C)c(S(=O)(=O)Nc2nnc(CC(C)C)s2)c(C)c1	1.7	-10.8	-0.1	1.5	0.3	0.9	nt	nt
Cc1ccnc(NC(=O)c2cc(S(=O)(=O)N3CCCCC3)ccc2Cl)c1	2.6	4.1	3.5	8.9	2.4	37.6*	92.4*	83.8*
Cc1c(C)c2ccc(OCC(=O)Nc3ccc(CN4CCOCC4)cc3)cc2oc1=O	1.0	3.8	-0.3	9.6	-0.9	47.0*	88.3*	86.4*
CC(C)C(OC(=O)c1ccco1)C(=O)NCc1ccc2c(c1)OCO2 (configuration not stated)	0.8	-4.4	0.9	1.5	0.7	73.9*	134.6*	83.6*
O=C(Nc1ccc2ccccc2c1)c1cnccn1	4.8	82.8	-9.0	10.1	1.6	2.5	nt	nt
CCOc1ccc(CC(=O)NNC(=S)NC)cc1Br	nt	-6.8	-11.2	4.4	0.7	-0.5	nt	nt
O=C(COc1ccc2c3c(c(=O)oc2c1)CCC3)NCCCN1CCOCC1	-2.8	5.9	-1.6	12.1	0.9	15.4	nt	nt
CCOc1ccc2nc(C)cc(C(=O)O)c2c1	2.6	7.0	5.3	12.0	2.3	87.0*	73.9*	50.7*
CCC(CO)Oc1cc(NC(=O)c2cccc(C)c2)c2ncn(C(C)C)c2c1 (configuration not stated)	nt	-6.1	2.7	11.2	-3.2	1.5	nt	nt
Cc1cc(NCCO)c2cc(O)ccc2n1	-57.5	1.1	5.5	14.6	-1.0	90.4*	105.4*	126.6*
CCn1c(=N)c(S(=O)(=O)c2ccccc2)cc2c(=O)n3ccccc3nc21	-98.7	-1.4	-5.7	-4.9	1.4	20.0	nt	nt
